# Source: PubChem (National Center for Advancing Translational Sciences (NCATS))
# 3T3 cytotox = Cytotoxic Profiling in NIH 3T3 Cell Line of Diverse Libraries Using Quantitative High-Throughput Screening | Potency, µM (titrated, usually from 96.7 µM), most hits filed as inhibitors | NIH 3T3 viability, CellTiter-Glo ATP luminescence, 48-72 h | 94,000 compounds, 4.3% hits; also: nearly all actives have a fitted effect of over 55% in size
#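 First NIH 3T3 cells are plated at 400 cells/well; next compound is pinned in; then plates incubate 48 or 72 hr at 37 °C; finally CellTiter-Glo is added and luminescence read after 10 min.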
# HEK293 tox = Cytotoxic Profiling in HEK 293 Cell Line of Diverse Libraries Using Quantitative High-Throughput Screening. HEK 293 viability, ATP luminescence (CellTiter-Glo), 48-72 h. AID 1345083, 2018. Potency, µM (top dose mostly 115 µM), usual class: inhibitors. 94,000 compounds, 6.6% hits; also: nearly all actives have a fitted effect of over 60% in size
#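 Viability of HEK 293 cells, plated at 250 cells/well, was judged by cellular ATP after compound treatment for 48 or 72 hr. Luminescence was imaged 10 min after CellTiter-Glo addition at room temperature.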
# GPT2 inh = Primary qHTS assay for inhibitors of Glutamate pyruvate transaminase 2 (GPT2); Potency, µM (top dose mostly 57.7 µM), most hits filed as inhibitors; 100,000 compounds, 0.25% hits; Recombinant GPT2, coupled pyruvate oxidase/HRP Amplex Red fluorescence; also: nearly all actives have a fitted effect of over 60% in size
#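 Fluorescence of coupled pyruvate oxidase/HRP/Amplex Red system (50uM Amplex, 30 min, dark) reports pyruvate formed by GPT2. Enzyme reaction: 10ng/uL GPT2, 2mM L-alanine, 250uM a-KG, 30 min room temperature, pH 7.5; 50uM AOA control.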
# NPR1 antag = Natriuretic polypeptide receptor (hNpr1) antagonism - Primary qHTS; Atrial natriuretic peptide receptor 1 (Homo sapiens), P16066; 76,000 compounds, 1.6% hits; HEK293 hNpr1 GloSensor cGMP, ANP-stimulated luminescence; Potency, µM (doses to about 46.3 µM), actives largely listed as inhibitors; calls by dose curve; also: nearly all actives have a fitted effect of over 60% in size
#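 Compound pre-incubated 30 min at room temperature on GloSensor-loaded HEK293 cells stably carrying hNpr1 and the pGS-40F cGMP biosensor. Stimulation uses hNppA at 0.1 nM final; luminescence is taken at baseline and 20 min post-agonist.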
# Luciferase inh = Firefly luciferase inhibition profiling of diverse chemical library using quantitative high-throughput screening | AID 1347043, 2019 | Luciferin 4-monooxygenase (Photinus pyralis), P08659 | Potency, µM (highest dose often 115 µM), hits mostly inhibitors | 76,000 compounds, 2.5% hits | purified P. pyralis luciferase, luminescence, biochemical; also: nearly all actives have a fitted effect of over 65% in size
# Target sequence (P08659 whole entry, looked up): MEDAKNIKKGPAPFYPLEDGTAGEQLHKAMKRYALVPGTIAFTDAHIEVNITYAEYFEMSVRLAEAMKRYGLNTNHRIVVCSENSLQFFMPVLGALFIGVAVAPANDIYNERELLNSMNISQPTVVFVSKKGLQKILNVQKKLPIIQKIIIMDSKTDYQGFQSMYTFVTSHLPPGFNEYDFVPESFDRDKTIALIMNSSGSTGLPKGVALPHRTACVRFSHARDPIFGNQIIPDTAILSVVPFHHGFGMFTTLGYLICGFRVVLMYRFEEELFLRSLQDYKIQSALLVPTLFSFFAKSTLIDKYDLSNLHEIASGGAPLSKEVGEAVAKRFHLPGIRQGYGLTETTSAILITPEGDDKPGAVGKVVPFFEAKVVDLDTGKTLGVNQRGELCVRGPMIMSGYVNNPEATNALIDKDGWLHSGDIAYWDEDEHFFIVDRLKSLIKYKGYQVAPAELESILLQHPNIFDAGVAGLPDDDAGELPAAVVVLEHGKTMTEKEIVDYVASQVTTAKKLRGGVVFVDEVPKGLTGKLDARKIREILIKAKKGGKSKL
#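 Inhibitors were tested against purified firefly luciferase in a biochemical, low-substrate format (both substrates at 10uM) and luminescence measured with a CCD imager.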
# Hits are given with their value; – = inactive; ? = inconclusive; · = no result given. Sampled rows, rich in hits. Any-hit rate of the full collection: about 10%. Unless noted, calls follow the shape of the dose curve; as a rule, active = well fitted curve in the direction sought with a large enough effect; inconclusive = small, poorly fitted or top-dose-only effect, or another doubt; inactive = no such curve, though single readings can be large; an effect the other way counts as inactive or inconclusive.
SMILES,3T3 cytotox,HEK293 tox,GPT2 inh,NPR1 antag,Luciferase inh
COc1ccc(CCc2nc3nccc(-c4ccc(OC)c(OC)c4)n3n2)cc1,?,35µM,–,–,?
O=C(NC1CCCCC1)c1nc2sccn2c1-c1ccncc1,–,–,–,·,·
CN(C)c1ccc(C(=O)N2CCC(n3cc(-c4nc(-c5ccccc5)no4)nn3)C2)cc1 (centres undefined),?,44.7µM,–,–,?
Cc1ccc(C(=O)N2CCC(n3cc(-c4nc(-c5ccccc5)no4)nn3)C2)cc1C (centres undefined),?,44.7µM,–,2µM,31.6µM
O=C(c1ccncc1)N1CCC(CCOc2ccc(F)cc2)C1 (centres undefined),?,?,–,–,–
CNC(=O)CCn1ncc2cc(OCc3ccccc3-c3ccc(OC)cc3C)ccc21,?,100µM,–,–,?
CC(C)C[C@@H]1N[C@H](C(=O)NCCN(C)C)Cc2cn(CC3CC3)c3cccc1c23,32µM,32µM,–,–,–
COc1cccc(CNC(=O)c2cc(-c3ccc(F)cc3)c3nncn3n2)c1,?,?,–,·,·
CCCc1cc(N2CCC(NCCOC(C)C)CC2)nc(C)n1,–,–,–,–,–
COc1cccc(-c2ccc(CN3CCCC(NC(=O)c4ccccc4C)C3)cc2)c1 (centres undefined),40µM,22µM,–,·,·
O=C(NCC1CCCO1)c1csc(N2CCN(c3ccc(Cl)cc3)CC2)n1 (centres undefined),?,35µM,–,?,–
COc1ccccc1CCC(=O)N1CCC(Cc2nc(-c3ccc(F)cc3)no2)CC1,?,?,–,?,–
C=CCn1cc2c3c(cccc31)[C@H](CC(C)C)N[C@H](C(=O)NCCN(C)C)C2,35µM,35µM,?,–,–
O=C(NCc1cccs1)c1csc(N2CCN(c3ccc(F)cc3)CC2)n1,?,31.6µM,–,?,–
COc1cccc(-c2ccc(CN3CCCC3C(=O)NC3CCC3)cc2)c1 (centres undefined),?,?,–,·,·
Cc1nn(-c2ccccc2)c2c1C(C(C)C)N(C1CCN(C(=O)N3CCOCC3)C1)C2=O (centres undefined),?,79µM,·,·,·
CCCS(=O)(=O)N1CCC2(CC1)C(=O)N(c1cccc(F)c1)C2c1ccccc1 (centres undefined),–,25µM,–,·,·
O=c1n(-c2ccc([N+](=O)[O-])cc2)nc2n1CCN(Cc1ccccc1)C2,?,28µM,–,–,–
C#CCN[C@H]1C[C@@H]2c3[nH]c4ccccc4c3C[C@@H](C(=O)OC)N2[C@H](c2ccc(F)cc2)C1,?,28µM,–,–,–
Cc1ccc(C(=O)N2CCC(Cc3nc(-c4cnccn4)no3)CC2)c(C)c1,–,?,–,–,–
O=C(NCc1cccc(F)c1)c1nc2c(o1)CCN(CCCc1ccccc1)CC2,89.1µM,?,–,–,–
COc1ccc(C(=O)NC2CCN(Cc3ccc(-c4ccccc4OC)cc3)C2)cc1 (centres undefined),22µM,?,–,·,·
O=C(c1ccco1)N1CCN(c2ncncc2-c2nc(-c3ccccc3)no2)CC1,?,?,–,–,?
CN(c1ncccc1CNC(=O)c1ccc2c(c1)OCO2)C1CCCCC1,–,?,–,–,–
CC(C)(CC(=O)O)CC(=O)N1CCN2C(=O)c3cc(-c4ccc(Cl)cc4)ccc3NC(=O)[C@H]2C1,–,–,–,–,–
SMILES,3T3 cytotox,HEK293 tox,GPT2 inh,NPR1 antag,Luciferase inh
C=C1C(=O)OC2CC(C)C(CCC(C)O)=CCC12 (centres undefined),·,·,–,·,·
O=C(Cc1c[nH]c2ncc(-c3cccnc3)cc12)N1CCN(c2ccccn2)CC1,?,?,–,–,–
COc1ccc(C(=O)NCCNC(=O)c2cccc(-c3ccc(SC)cc3)c2)cc1,?,?,–,·,·
COc1ccc(-n2nc3n(c2=O)CCN(C(=O)c2ccc4c(c2)OCO4)C3)cc1,?,?,–,·,·
COc1ccc(C(=O)N[C@H]2CC[C@]3(C)CCC([C@H](C)C(=O)NC4CCCCC4)[C@H](O)[C@H]3[C@@H]2C)cc1 (some centres undefined),–,–,–,–,–
Cc1cc(C)cc(-c2ccc(CN3C4CCC3CN(C(=O)Nc3ccccc3F)C4)cc2)c1,?,?,–,·,·
